{"source": "PubChem BioAssay (NCATS)", "key": {"[1]": {"target": "Cytochrome P450 3A4 (Homo sapiens) (UniProt P08684)", "sequence (P08684 whole entry, looked up)": "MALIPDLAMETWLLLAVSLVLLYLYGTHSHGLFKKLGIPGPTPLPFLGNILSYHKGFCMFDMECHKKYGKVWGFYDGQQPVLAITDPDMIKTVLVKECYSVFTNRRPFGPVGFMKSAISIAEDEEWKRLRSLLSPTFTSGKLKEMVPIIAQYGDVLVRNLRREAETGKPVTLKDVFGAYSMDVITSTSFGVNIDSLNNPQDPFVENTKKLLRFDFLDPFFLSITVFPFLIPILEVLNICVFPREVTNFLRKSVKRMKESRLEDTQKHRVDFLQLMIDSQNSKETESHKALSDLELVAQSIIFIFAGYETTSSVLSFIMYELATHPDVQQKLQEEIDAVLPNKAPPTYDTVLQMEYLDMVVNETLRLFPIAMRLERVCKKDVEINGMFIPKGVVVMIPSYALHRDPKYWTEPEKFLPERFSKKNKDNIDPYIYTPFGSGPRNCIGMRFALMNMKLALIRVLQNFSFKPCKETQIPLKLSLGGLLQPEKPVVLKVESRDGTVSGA", "assay": "qHTS Assay for Inhibitors and Substrates of Cytochrome P450 3A4 (AID 884); further: series mostly up to about 57 µM; nearly all actives have a fitted effect of over 50% in size", "how_it_was_run": "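20 nM human CYP3A4 with 25 uM Luciferin-PPXE (at KM) in 200 mM KPO4, preincubated 10 min with compound; NADPH regeneration started a 60 min RT reaction. Luciferin detected by luminescence, normalized to 57 uM ketoconazole as full inhibition.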"}, "[2]": {"assay": "Confirmation and Secondary Assay for Modulators of Hemoglobin Beta Chain Splicing at IVS2 654 locus (AID 910);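 further: per-well total GFP intensity by laser scanning cytometry after 2-day treatment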", "how_it_was_run": "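Readout: per-well total peak green fluorescence (488 nm ex, 500–520 nm em) from objects 5–250 µm, reflecting correct splicing of an EGFP-654 reporter. Compounds were applied for 2 days at 37 °C to overnight-plated HeLa EGFP-654 cells; controls were DMSO and 500 nM IVS2-654 PNA.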"}, "[3]": {"assay": "Confirmation and Secondary Assay for Modulators of Hemoglobin Beta Chain Splicing at IVS2 705 locus (AID 930);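 further: GFP fluorescence per well restored by corrected splicing of the IVS2-705 intron in EGFP; series mostly up to about 46 µM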", "how_it_was_run": "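Splice-correction reporter: EGFP cDNA split by beta-globin intron 2 bearing the 705 mutation, stably in HeLa. Compound incubation 2 days, 37C; fluorescent objects 5-250 µm summed per well.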"}, "[4]": {"tested_on": "Zika virus NS2B-NS3 protease (unlinked complex)", "assay": "Primary screen GU Rhodamine qHTS for Zika virus inhibitors: Unlinked NS2B-NS3 protease assay (AID 1347159); further: potency means the concentration at half of the fitted maximal effect; nearly all actives have a fitted effect of over 60% in size", "how_it_was_run": "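Noncovalent NS2B hydrophilic domain–NS3 protease domain complex (25 nM) preincubated 15 min at room temperature with compounds (up to 114 microM) in 10 mM Tris-HCl pH 8.0, 0.01% Tween 20; 1.5 microM Rhodamine110 substrate added, fluorescence change over 15 min fitted to Hill equation.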"}, "[5]": {"target": "Calcium and integrin-binding protein 1 (Homo sapiens) (UniProt Q99828)", "sequence (Q99828 whole entry, looked up)": "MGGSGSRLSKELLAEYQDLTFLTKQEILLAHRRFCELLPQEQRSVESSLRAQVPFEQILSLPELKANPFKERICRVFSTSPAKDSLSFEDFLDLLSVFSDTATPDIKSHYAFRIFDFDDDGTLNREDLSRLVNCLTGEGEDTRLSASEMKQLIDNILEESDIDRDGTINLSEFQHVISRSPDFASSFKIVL", "assay": "Primary qHTS for Identification of Calcium Integrin Binding Protein 1 (CIB1) Competitor (AID 1508620);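 further: GST tagged CIB1 binding a fluorescein labelled alphaIIb integrin peptide tracer; top concentration of the series differs between compounds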", "how_it_was_run": "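CIB1-GST (1 uM final) and compound incubated 15 min at room temperature before adding FITC-alphaIIb peptide tracer (100 nM final). Competition for binding read by fluorescence polarization (ex 480, em 540) after another 15 min at room temperature.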"}, "[6]": {"target": "Luciferin 4-monooxygenase (Photinus pyralis) (UniProt P08659)", "assay": "Primary firefly luciferase (FLuc) qHTS assay for identification of artifact compounds. (AID 1845220); further: nearly all actives have a fitted effect of over 60% in size", "how_it_was_run": "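FLuc 10 nM; luciferin 10 uM; ATP 10 uM; Tris-acetate pH 7.6, Mg-acetate 10 mM; 15 min RT preincubation; 5 min reaction; luminescence.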"}, "[7]": {"assay": "Primary fluorescence-based thiol-reactive (MSTI) qHTS assay for identification of artifact compounds. (AID 1845221); further: series mostly up to about 54 µM; nearly all actives have a fitted effect of over 65% in size", "how_it_was_run": "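MSTI probe at 4 uM final in 2% DMSO/PBS pH 7.4; compounds, 1 h at room temperature in dark. Fluorescence Ex/Em 525/598 nm, normalised to Acetyl-MSTI and MSTI, fitted to 4-parameter Hill.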"}, "[8]": {"tested_on": "Nanoluciferase (engineered Oplophorus gracilirostris luciferase)", "assay": "Primary Nanoluciferase (NLuc) qHTS assay for identification of artifact compounds. (AID 1845222);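 further: NLuc secreted into diluted conditioned medium of S16 cells; series mostly up to about 54 µM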", "how_it_was_run": "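NLuc from S16 cell medium (1:55) plus test compounds, 15 min, room temperature. Luminescence after Nano-Glo (1:100) addition, 5 min.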"}, "[9]": {"assay": "Primary redox qHTS assay for identification of artifact compounds. (AID 1845223)", "how_it_was_run": "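Amplex Red (25 uM) and HRP (250 mU/mL) in HBSS, with compounds for 15 min, then 250 uM DTT for 30 min, room temperature, dark. Fluorescence 525/598 nm read; normalized to DMSO and 10 uM DA3003; Hill fit.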"}, "[10]": {"assay": "NCATS anti-infectives library activity on HEK293 viability as a counter-qHTS vs the C. elegans viability qHTS (AID 1745854)", "how_it_was_run": "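HEK293 cells, 1500 per well, exposed 24 hr at 37C in 5% CO2 to compounds in a 1:5 titration, up to 41.7 uM final. Viability read as CellTiter-Glo luminescence after 10 min at room temperature.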"}, "[11]": {"target": "Cytochrome P450 1A2 (Homo sapiens) (UniProt P05177)", "sequence (P05177 whole entry, looked up)": "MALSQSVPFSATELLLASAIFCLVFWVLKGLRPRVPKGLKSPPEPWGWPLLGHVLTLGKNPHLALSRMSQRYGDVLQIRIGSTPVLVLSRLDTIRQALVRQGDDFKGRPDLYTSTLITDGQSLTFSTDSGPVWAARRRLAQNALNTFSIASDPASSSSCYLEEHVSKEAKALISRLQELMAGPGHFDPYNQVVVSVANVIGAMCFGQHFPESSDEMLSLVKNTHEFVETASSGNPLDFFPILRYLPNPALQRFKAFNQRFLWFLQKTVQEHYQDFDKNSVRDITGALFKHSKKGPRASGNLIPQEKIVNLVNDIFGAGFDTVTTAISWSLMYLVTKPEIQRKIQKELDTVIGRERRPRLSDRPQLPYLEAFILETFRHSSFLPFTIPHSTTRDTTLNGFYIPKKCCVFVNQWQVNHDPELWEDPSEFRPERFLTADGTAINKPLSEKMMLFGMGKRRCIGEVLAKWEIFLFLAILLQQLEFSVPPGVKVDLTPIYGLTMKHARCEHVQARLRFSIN", "assay": "p450-cyp1a2 (AID 410; calls by dose curve; further: potency means the concentration at half of the fitted maximal effect)", "how_it_was_run": "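Human CYP1A2 (20nM) demethylated Luciferin-ME at its Km (100uM) in 100mM KPO4. After 10 min compound preincubation, NADPH regeneration ran the reaction 60 min at room temperature. Luciferin was read by luminescence, normalized to 57 uM furafylline.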"}, "[12]": {"target": "Mitogen-activated protein kinase 10 (Mus musculus) (UniProt Q61831)", "assay": "JNK3 AlphaScreen Assay (AID 530; active means well fitted curve in either direction with a large enough effect, not every such curve was filed as active;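 further: signal reports phosphorylation of biotinylated GST-cJun 1-79 at Ser73 with 10 µM ATP; series mostly up to about 57 µM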)", "how_it_was_run": "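Room-temperature AlphaScreen kinase assay; pre-activated HepG2 lysate as JNK3 source, biotin-GST-cJun(1-79) substrate, 10 uM ATP, compound 15 min preincubation.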"}, "[13]": {"target": "Cytochrome P450 2C9 (Homo sapiens) (UniProt P11712)", "sequence (P11712 whole entry, looked up)": "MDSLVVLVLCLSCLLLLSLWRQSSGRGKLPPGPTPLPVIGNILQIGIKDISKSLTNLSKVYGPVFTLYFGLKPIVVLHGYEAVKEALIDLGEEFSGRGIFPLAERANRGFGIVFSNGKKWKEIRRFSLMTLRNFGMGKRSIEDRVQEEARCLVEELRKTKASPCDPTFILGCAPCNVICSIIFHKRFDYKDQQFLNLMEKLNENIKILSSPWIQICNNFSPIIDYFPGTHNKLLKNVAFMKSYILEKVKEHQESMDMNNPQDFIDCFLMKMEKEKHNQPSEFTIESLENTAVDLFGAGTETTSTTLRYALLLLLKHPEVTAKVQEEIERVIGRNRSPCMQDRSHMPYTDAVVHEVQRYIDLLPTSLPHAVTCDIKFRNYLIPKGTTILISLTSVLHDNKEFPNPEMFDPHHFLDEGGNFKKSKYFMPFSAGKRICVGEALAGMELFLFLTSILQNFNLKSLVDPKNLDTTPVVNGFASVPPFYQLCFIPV", "assay": "qHTS Assay for Inhibitors and Substrates of Cytochrome P450 2C9 (AID 883); further: potency means the concentration at half of the fitted maximal effect; nearly all actives have a fitted effect of over 60% in size", "how_it_was_run": "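Turnover of Luciferin-H (100uM, KM) by 10nM human CYP2C9 was measured over 60 min at 37C with NADPH regeneration; inhibitors and some substrates reduce luminescence. Data normalized to sulphaphenazole 57uM.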"}, "[14]": {"target": "Cytochrome P450 2C19 (Homo sapiens) (UniProt P33261)", "sequence (P33261 whole entry, looked up)": "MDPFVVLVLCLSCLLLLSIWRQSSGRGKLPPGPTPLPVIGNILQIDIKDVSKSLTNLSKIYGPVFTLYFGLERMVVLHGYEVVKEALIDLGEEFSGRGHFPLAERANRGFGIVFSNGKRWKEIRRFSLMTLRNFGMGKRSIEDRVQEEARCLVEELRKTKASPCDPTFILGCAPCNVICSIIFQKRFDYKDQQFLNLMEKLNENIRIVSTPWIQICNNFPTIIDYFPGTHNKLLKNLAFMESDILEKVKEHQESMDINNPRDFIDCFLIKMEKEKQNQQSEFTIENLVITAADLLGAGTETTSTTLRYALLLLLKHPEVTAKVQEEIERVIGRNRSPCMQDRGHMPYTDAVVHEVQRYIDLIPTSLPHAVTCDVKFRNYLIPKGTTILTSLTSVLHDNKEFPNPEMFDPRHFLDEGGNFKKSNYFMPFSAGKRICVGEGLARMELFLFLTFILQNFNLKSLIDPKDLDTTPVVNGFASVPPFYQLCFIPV", "assay": "qHTS Assay for Inhibitors and Substrates of Cytochrome P450 2C19 (AID 899); further: potency means the concentration at half of the fitted maximal effect; nearly all actives have a fitted effect of over 60% in size", "how_it_was_run": "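Reactions contain 5nM enzyme, 10uM Luciferin-H EGE (KM) and 50mM KPO4; compound preincubates 10 min at 37C, NADPH regeneration starts turnover for 60 min. Luminescence after detection reagent gives activity.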"}, "[15]": {"assay": "Counterscreen qHTS for small molecule stabilizers of the endoplasmic reticulum resident proteome: GLuc-NoTag assay (AID 1508627);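 further: SH-SY5Y cells given compound then 100 nM thapsigargin to empty ER calcium; series mostly up to about 76 µM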", "how_it_was_run": "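Luminescence of Gaussia luciferase secreted into the medium (coelenterazine, 0.07x final, unlysed cells) was the read-out. Human SH-SY5Y neuroblastoma cells constitutively secreting untagged GLuc received compound for 19 h, then 100 nM thapsigargin for 4 h.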"}, "[16]": {"tested_on": "Zika virus NS2B-NS3 protease (linked)", "assay": "384 well plate NINDS AMC confirmatory qHTS for Zika virus inhibitors (AID 1347163); further: potency means the concentration at half of the fitted maximal effect; nearly all actives have a fitted effect of over 50% in size", "how_it_was_run": "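Linked protease 5/30/60 nM final; cpds up to 1 mM final, ~15 min preinc. Substrate Ac-VKTGKR-AMC 30 microM final. RT, dark, 25 min; FI ex 355/em 460; normalized to no-enzyme/no-inhibitor ctrls.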"}, "[17]": {"tested_on": "Zika virus NS2B-NS3 protease (linked construct)", "assay": "384 well plate NINDS Rhodamine confirmatory qHTS for Zika virus inhibitors (AID 1347164); further: potency means the concentration at half of the fitted maximal effect; nearly all actives have a fitted effect of over 65% in size", "how_it_was_run": "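Fluorescence at 485/538 nm was measured 25 minutes after adding 10 microM Ac-LKRR-Rd substrate, in the dark at room temperature. The protease (5, 30 or 60 nM final) had been preincubated ~15 minutes with compound; aprotinin as control.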"}, "[18]": {"assay": "qHTS to identify inhibitors of the type 1 interferon - major histocompatibility complex class I in skeletal muscle: primary screen against the NCATS Mechanism Interrogation Plate v5.0 (MIPE) Libary (AID 1347411); further: nearly all actives have a fitted effect of over 65% in size; further: potency means the concentration at half of the fitted maximal effect", "how_it_was_run": "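Immortalized human C25cl48 myoblasts with HiBit knocked into endogenous HLA-B*08:01 were stimulated with 4.0 ng/ml IFN-beta and exposed to compounds (11-point 1:3 titration, top 46 uM final) for 24 hrs at 37 C; HiBiT lytic luminescence measured.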"}, "[19]": {"target": "3',5'-cyclic-AMP phosphodiesterase 4B (Homo sapiens) (UniProt Q07343)", "sequence (Q07343 whole entry, looked up)": "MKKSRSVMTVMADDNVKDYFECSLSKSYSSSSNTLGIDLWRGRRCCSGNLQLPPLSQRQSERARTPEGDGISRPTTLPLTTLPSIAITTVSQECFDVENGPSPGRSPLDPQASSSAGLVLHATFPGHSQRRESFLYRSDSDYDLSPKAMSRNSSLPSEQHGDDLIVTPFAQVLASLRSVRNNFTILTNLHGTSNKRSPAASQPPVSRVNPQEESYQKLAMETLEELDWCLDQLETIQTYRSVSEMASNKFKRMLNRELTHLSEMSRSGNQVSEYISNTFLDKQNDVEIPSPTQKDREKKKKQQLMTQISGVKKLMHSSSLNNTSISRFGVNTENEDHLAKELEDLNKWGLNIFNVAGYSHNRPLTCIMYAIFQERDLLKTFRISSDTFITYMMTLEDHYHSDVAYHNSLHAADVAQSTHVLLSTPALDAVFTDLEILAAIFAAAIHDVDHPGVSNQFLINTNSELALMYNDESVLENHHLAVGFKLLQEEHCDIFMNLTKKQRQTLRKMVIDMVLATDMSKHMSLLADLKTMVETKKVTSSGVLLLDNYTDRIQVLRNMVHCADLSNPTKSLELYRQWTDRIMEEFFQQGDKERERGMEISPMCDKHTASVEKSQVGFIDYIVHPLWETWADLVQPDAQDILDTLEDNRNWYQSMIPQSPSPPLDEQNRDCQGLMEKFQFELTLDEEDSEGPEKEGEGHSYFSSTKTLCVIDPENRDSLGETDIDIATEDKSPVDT", "assay": "qHTS Assay for Inhibitors of PDE-IV (AID 607; active means well fitted activation curve with a large enough effect in the main read-out, with a control signal flat, not every such curve was filed as active)", "how_it_was_run": "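ACTOne HEK293 cells carry a modified cAMP-gated CNG channel and express endogenous PDE4; plated 1000 cells/well, compounds up to 22.9 uM final. Membrane-potential dye fluorescence (ex 535/em 590) was read; parental cells received 10 uM forskolin + 100 uM RO 20-1724.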"}, "[20]": {"target": "Cytochrome P450 2D6 (Homo sapiens) (UniProt P10635)", "sequence (P10635 whole entry, looked up)": "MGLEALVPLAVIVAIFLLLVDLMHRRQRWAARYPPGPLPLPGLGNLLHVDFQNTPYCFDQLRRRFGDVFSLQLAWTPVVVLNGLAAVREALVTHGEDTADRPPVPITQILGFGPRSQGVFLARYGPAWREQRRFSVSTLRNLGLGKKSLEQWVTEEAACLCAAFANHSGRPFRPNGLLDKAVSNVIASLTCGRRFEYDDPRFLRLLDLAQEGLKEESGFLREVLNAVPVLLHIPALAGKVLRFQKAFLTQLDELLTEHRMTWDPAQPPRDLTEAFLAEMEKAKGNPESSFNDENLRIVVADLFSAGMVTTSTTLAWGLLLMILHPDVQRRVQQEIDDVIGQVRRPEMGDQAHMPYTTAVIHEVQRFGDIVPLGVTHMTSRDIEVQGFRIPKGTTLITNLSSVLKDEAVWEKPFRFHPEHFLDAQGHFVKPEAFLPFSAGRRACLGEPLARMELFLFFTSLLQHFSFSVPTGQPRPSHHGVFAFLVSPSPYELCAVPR", "assay": "qHTS Assay for Inhibitors and Substrates of Cytochrome P450 2D6 (AID 891)", "how_it_was_run": "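Human CYP2D6 (5 nM) with 30 uM Luciferin-ME EGE (at Km) in 100 mM KPO4, compound preincubated 10 min, then NADPH regeneration system for 60 min at room temperature. Luciferin read by luminescence; normalized to 1.43 uM quinidine.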"}}, "note": "Unmarked numbers belong to inactive results. Records with an inconclusive call do not appear. Entries that show only a call come without a potency. Active and inactive are the calls of the source. Unless noted, the call rests on the fitted dose curve; in most records, active means well fitted curve in the direction sought with a large enough effect; inconclusive means small, poorly fitted or top-dose-only effect, or another doubt; inactive means no such curve, though single readings can be large; an effect the other way counts as inactive or inconclusive.", "data": [{"smiles": "COc1cc(/C=C/C(=O)O)ccc1O", "values": [{"measurement": "Potency", "setting": "[1]", "value": "inactive"}, {"measurement": "outcome", "setting": "[2]", "value": "inactive"}, {"measurement": "outcome", "setting": "[3]", "value": "inactive"}]}, {"smiles": "O=C(CCCCCCC(=O)Nc1ccc(C2OC(CSc3nc(-c4ccccc4)c(-c4ccccc4)o3)CC(c3ccc(CO)cc3)O2)cc1)NO", "note": "(stereo not drawn)", "values": [{"measurement": "Potency", "setting": "[4]", "value": "39.8 µM (active)"}, {"measurement": "outcome", "setting": "[5]", "value": "inactive"}, {"measurement": "Potency", "setting": "[6]", "value": "inactive"}, {"measurement": "Potency", "setting": "[7]", "value": "inactive"}, {"measurement": "Potency", "setting": "[8]", "value": "inactive"}, {"measurement": "Potency", "setting": "[9]", "value": "inactive"}]}, {"smiles": "COc1c(O)cc2oc(-c3ccccc3)cc(=O)c2c1O", "values": [{"measurement": "outcome", "setting": "[10]", "value": "inactive"}]}, {"smiles": "CC1(C)CC[C@]2(C(=O)O)CC[C@]3(C)C(=CC[C@@H]4[C@@]5(C)C[C@@H](O)[C@H](O)C(C)(C)[C@@H]5CC[C@]43C)[C@@H]2C1", "values": [{"measurement": "outcome", "setting": "[10]", "value": "inactive"}]}, {"smiles": "O=C1CCCC2=C1C(c1ccccc1Br)N=C(Nc1nc3ccccc3o1)N2", "note": "(stereo not drawn)", "values": [{"measurement": "outcome", "setting": "[5]", "value": "inactive"}]}, {"smiles": "COc1cc(N)c(Cl)cc1C(=O)N[C@H]1CCN(CCCOc2ccc(F)cc2)C[C@@H]1OC", "values": [{"measurement": "Potency", "setting": "[11]", "value": "25.1 µM (active)"}, {"measurement": "Potency", "setting": "[12]", "value": "inactive"}, {"measurement": "Potency", "setting": "[13]", "value": "1 µM (active)"}, {"measurement": "Potency", "setting": "[14]", "value": "0.794 µM (active)"}, {"measurement": "Potency", "setting": "[15]", "value": "inactive"}]}, {"smiles": "O=S(=O)(Nc1ccc(O)c(Sc2nc3ccccc3s2)c1)c1cc(Cl)ccc1Cl", "values": [{"measurement": "Potency", "setting": "[16]", "value": "112 µM (active)"}, {"measurement": "Potency", "setting": "[17]", "value": "44.7 µM (active)"}]}, {"smiles": "Cc1ccc(Nc2ncc3c(n2)N(C)C(=O)N(c2cc(NC(=O)c4cccc(C(F)(F)F)c4)ccc2C)C3)cn1", "values": [{"measurement": "Potency", "setting": "[18]", "value": "0.0658 µM (active)"}]}, {"smiles": "CC(C)n1cc(-c2ccc(Oc3ccccc3)cc2)c2c(N)ncnc21", "values": [{"measurement": "outcome", "setting": "[5]", "value": "inactive"}]}, {"smiles": "CNC(=O)c1c(C)oc2cc(Oc3ncnc4cc(OC)c(OC)cc34)ccc12", "values": [{"measurement": "Potency", "setting": "[18]", "value": "inactive"}]}, {"smiles": "CC[C@@](N)(C(=O)O)c1ccc(C(=O)O)cc1", "values": [{"measurement": "Potency", "setting": "[12]", "value": "inactive"}, {"measurement": "Potency", "setting": "[19]", "value": "inactive"}]}, {"smiles": "CS(=O)(=O)Nc1ccc([N+](=O)[O-])cc1OC1CCCCC1", "values": [{"measurement": "Potency", "setting": "[11]", "value": "3.98 µM (active)"}, {"measurement": "Potency", "setting": "[20]", "value": "0.0501 µM (active)"}, {"measurement": "Potency", "setting": "[14]", "value": "0.0794 µM (active)"}]}, {"smiles": "O=C1CCc2c(ccc3ccccc23)O1", "values": [{"measurement": "Potency", "setting": "[12]", "value": "inactive"}, {"measurement": "Potency", "setting": "[19]", "value": "inactive"}, {"measurement": "outcome", "setting": "[10]", "value": "inactive"}]}, {"smiles": "CCOC(=O)C(CCc1ccccc1)NC1CCc2ccccc2N(CC(=O)O)C1=O", "note": "(stereo not drawn)", "values": [{"measurement": "outcome", "setting": "[2]", "value": "inactive"}, {"measurement": "outcome", "setting": "[3]", "value": "inactive"}]}, {"smiles": "CC[N+](CC)(CC)CCOc1ccc(/C=C\\c2ccccc2)cc1", "values": [{"measurement": "Potency", "setting": "[11]", "value": "31.6 µM (active)"}, {"measurement": "Potency", "setting": "[12]", "value": "inactive"}, {"measurement": "Potency", "setting": "[19]", "value": "inactive"}, {"measurement": "Potency", "setting": "[20]", "value": "7.94 µM (active)"}]}, {"smiles": "NCCC[C@@H](N)C(=O)O", "values": [{"measurement": "activity change, negative = inhibition", "setting": "[12]", "value": "6.02% [at 11.4 µM]"}, {"measurement": "Potency", "setting": "[19]", "value": "inactive"}]}]}
